Potency and activation data for 38 compounds are collected here from PubChem BioAssay AID624305 (National Center for Advancing Translational Sciences (NCATS), 2012).

Records with an inconclusive call do not appear. A call without a number means that no potency is given here. Unmarked numbers belong to inactive results. Calls of active or inactive are those of the source. Calls come from the whole dose curve; as a rule, active = well fitted activation curve with a large enough effect; inconclusive = small, poorly fitted or top-dose-only effect; inactive = no such curve, though single readings can be large or run the other way.
Potency is the fitted concentration of half-maximal effect.

A short description of this experiment: qHTS assay for re-activators of p53 using a Luc reporter: Hit Validation. Note: nearly all actives have a fitted effect of over 75% in size. Particulars: p53-responsive luciferase reporter cells, luminescence, H1299 line expressing heat-sensitive Ala138Val p53; series mostly up to 46.1 µM. The procedure, abridged:
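Hit confirmation with a 1:5 dilution series, at 37 deg C for 24 hrs, in H1299 cells co-expressing temperature-sensitive p53-A138V and p53-responsive luciferase. Nocodazole served as control; luminescence read after 10 min with detection reagent.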
(Quantitative high-throughput screening tests each substance at several concentrations.)
As to `O=C(Nc1cnc2ccccc2c1)C1COc2ccccc2O1` (stereo not drawn), the Potency was 9.2 µM (active).
With `Cc1ccc(C(=O)Nc2ncc3c(n2)CC(c2ccco2)CC3=O)cc1` (stereo not drawn), the Potency result was “inactive”.
On to `O=C(NC(=S)NC1CCCCC1)c1ccccc1[N+](=O)[O-]`, for which the Potency result was “inactive”.
Consider `O=C(c1ccccc1)n1c(=S)nc2ccccn21`, for which the Potency was 0.164 µM (active).
Turning to `CN(C)/C=N/c1cnc(C(=O)c2ccc(Cl)cc2)n1C`, the Potency was 2.59 µM (active).
Take `Oc1ccccc1-c1cc(-c2ccc3c(c2)OCCO3)n[nH]1`: the Potency was 0.184 µM (active).
On to `O=C(NCc1ccc(-c2nc3ccccc3s2)cc1)c1cc2ccccc2o1`, for which the Potency entry is “inactive”.
On to `O=C(NC1CCCCC1)c1ccc(-c2ccccc2F)o1`, for which the Potency was 3.66 µM (active).
For `COc1cc(CNC2CCCCCCC2)c(Br)cc1OCCO`, the Potency entry was “inactive”.
On the same count and under the same terms, the same measure for `Cc1ccc(S(=O)(=O)NCC(=O)N2CCc3ccccc3C2)cc1`: “inactive”.
As to `COc1ccc(-c2nnc(-c3ccc(Br)o3)o2)cc1OC`, the Potency entry was “inactive”.
Turning to `Cc1csc(NC(=O)/C=C/c2ccco2)n1`, the Potency is 10.3 µM (active).
Turning to `O=[N+]([O-])c1cc(C(F)(F)F)ccc1NCCc1c[nH]c2ccccc12`, the Potency entry was “inactive”.
Regarding `CC(C)/C=C1\CC/C(=C\c2ccc(N(C)C)cc2)C1=O`, the Potency is 2.91 µM (active).
Consider `Cc1ccnc(NC(=O)c2sc3cc(Cl)ccc3c2Cl)c1`, for which the Potency is 2.91 µM (active).
Still for that read-out and setting: the same measure for `O=C(Nc1ccc(COc2ccccc2)cc1)c1cccc([N+](=O)[O-])c1`: “inactive”; for `COc1ccnc(CSC(N)=Nc2ccccc2OC)c1`: “inactive”; for `O=C(Nc1ccc(-c2nc3cc(Cl)ccc3c(=O)o2)cc1)c1ccco1`: “inactive”.
For the compound `CCCCNC(=S)N(Cc1c(C)noc1C)c1ccccc1`, the Potency entry was “inactive”.
For `O=C(NN=C1CCCCCC1)c1cccs1`, the activation was 12.5% [at 9.22 µM].
`CCOC(=O)c1sc(NC(=S)NC(=O)c2ccco2)nc1C`: the Potency result is “inactive”.
Consider `CCOC(=O)c1ccc2ncc(C(=O)OCC)c(NCc3ccco3)c2c1`, for which the Potency entry is “inactive”.
The same measure, in the same setting: the same measure for `COc1ccc2[nH]c(=O)c3c(c2c1)OC(C)(C)C=C3`: “inactive”; for `Cc1cc(C)cc(NC(=O)CSc2nnc(-c3ccccc3C)o2)c1`: “inactive”.
Still for that read-out and setting: then `Cc1ccc(OCCCNCCO)c(Br)c1`, with “inactive”; and `Cc1ccc(-c2nnc(Oc3cccc(C)c3)c3ccccc23)cc1`, with 7.31 µM (active); and `CCOC(=O)CC(=O)Nc1ccc(C(=O)OCC)cc1`, with “inactive”.
Same read-out and setting: the same measure for `N#C/C(=C\c1ccccc1[N+](=O)[O-])c1nc(C2CC2)cs1`: 23.1 µM (active); for `CN(C)c1ccc(NC(=O)CCCc2ccccc2)cc1`: 1.46 µM (active).
For `CN1CCN(C(=O)c2cc3ccccc3cc2O)CC1`, the Potency entry is “inactive”.
Same read-out and setting: then `O=C(c1cnn(-c2ccccc2)c1)c1ccccc1O`, with 1.46 µM (active).
Take `Clc1ccc(OCc2nc(-c3ccccn3)n[nH]2)cc1`: the Potency result is “inactive”.
In the case of `Cc1ccsc1C(=O)Nc1ccc2c(c1)OCCO2`, the Potency is 0.326 µM (active).
On to `COc1ccccc1NC(CC(=O)c1ccccc1)C(=O)OCC(=O)c1ccc(C)cc1` (stereo not drawn), for which the Potency was 0.206 µM (active).
Same read-out and setting: then `CC(C)(C)c1nnc(SCC(=O)c2ccccc2)n(N)c1=O`, with “inactive”.
As to `Clc1ccc(-c2cn3c(n2)-c2ccccc2C3)cc1Cl`, the Potency was 10.3 µM (active).
Regarding `Cc1ccc(NC(CC(=O)c2ccccc2)c2ccc(F)cc2)cc1` (stereo not drawn), the Potency result is “inactive”.
Regarding `CC(C)C(=O)Nc1ccc(-c2nc3cccnc3o2)cc1`, the Potency was 0.366 µM (active).
